Target: 5'-AMP-activated protein kinase catalytic subunit alpha-2 (Homo sapiens) (UniProt P54646)
Settings: at 1 µM

Sequence of 5'-AMP-activated protein kinase catalytic subunit alpha-2 (Homo sapiens) (P54646 whole entry, looked up): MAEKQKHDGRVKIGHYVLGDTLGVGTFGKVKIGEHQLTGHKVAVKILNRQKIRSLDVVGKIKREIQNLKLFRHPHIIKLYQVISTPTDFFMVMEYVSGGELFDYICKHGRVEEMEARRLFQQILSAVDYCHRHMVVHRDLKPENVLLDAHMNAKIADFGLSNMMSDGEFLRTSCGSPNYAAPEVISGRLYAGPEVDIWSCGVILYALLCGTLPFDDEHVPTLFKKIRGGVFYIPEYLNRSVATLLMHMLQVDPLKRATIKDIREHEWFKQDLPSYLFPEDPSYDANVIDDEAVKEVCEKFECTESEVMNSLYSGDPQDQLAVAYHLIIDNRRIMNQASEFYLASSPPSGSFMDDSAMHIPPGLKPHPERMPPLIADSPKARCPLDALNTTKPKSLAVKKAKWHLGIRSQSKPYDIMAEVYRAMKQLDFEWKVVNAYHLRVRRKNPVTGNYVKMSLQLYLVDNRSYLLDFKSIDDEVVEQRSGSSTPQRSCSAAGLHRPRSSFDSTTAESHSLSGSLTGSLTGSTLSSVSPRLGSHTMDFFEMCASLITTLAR

Structure (SMILES)	inhibition [%]
COc1cc2ncn(-c3cc(O[C@H](C)c4ccccc4Cl)c(C(N)=O)s3)c2cc1OC	8.68
NC(=O)c1ccc(-c2nc(-c3ccccn3)c(-c3ccc4c(c3)OCO4)[nH]2)cc1	2.23
Cn1cc(C=C2C(=O)Nc3cccnc32)c2ccccc21	8.64
CNC(=O)c1cncc(/C=C/c2c(Cl)cccc2Cl)c1	1.77
COc1cc2ncn(-c3cc(OCc4ccccc4C(F)(F)F)c(C(N)=O)s3)c2cc1OC	6.24
O=C1Nc2ccc(C(=O)c3ccco3)cc2C1=Cc1cc(Cl)c(O)c(Cl)c1	10.8
COc1ccc(-c2nn3ncccc3c2-c2ccnc(Nc3ccc(Cl)c(C(F)(F)F)c3)n2)cc1	-8.45
CS(=O)(=O)Nc1ccc(N/C=C2\C(=O)Nc3ccccc32)cc1	4.21
Fc1cccc(COc2ccc(Nc3ncnc4sc(-c5cccs5)cc34)cc2Cl)c1	0.62
CCN1CCC(CC(=O)Nc2n[nH]c3nc(-c4cccs4)c(Br)cc23)CC1	5.99
O=C1NC(=O)C(c2ccccc2Cl)=C1Nc1cccc(O)c1	4.22
CCn1c(-c2nonc2N)nc2cncc(C(=O)N3CCNCC3)c21	3.25
CN1CCC(C(=O)Nc2n[nH]c3nnc(-c4ccccc4)cc23)CC1	5.01
CS(=O)(=O)CCN(CC#N)Cc1ccc(-c2ccc3ncnc(Nc4ccc(OCc5cccc(F)c5)c(Cl)c4)c3c2)o1	-0.61
COc1ccc(-c2coc3ncnc(N)c23)cc1	5.94
Cc1ccc(NC(=O)c2ccnc(N3CCCC3)c2)cc1-c1ccc(C(=O)NCC2CC2)cc1	8.93
CCn1c(-c2nonc2N)nc2c(C#CC(C)(C)O)nc(CN3CCCC3)cc21	6.62

Structure (SMILES)	inhibition [%]
CCn1c(-c2nonc2N)nc2c(N3CCCC3)nccc21	0.77
CCCN1CCC=C(c2ccc(Nc3nc(Nc4ccccc4C(N)=O)c4cc[nH]c4n3)c(C)c2)C1	14.5
CC1=C(C(=O)Nc2ccc3[nH]ncc3c2)C(c2ccc(F)cc2)NC(=O)N1 (stereo not drawn)	5.96
COc1cccc(-n2ncc3c(N/N=C/c4cccc(F)c4)ncnc32)c1	6.48
Cc1ccc(C(=O)NC2CCCCC2)cc1-c1ccc(C(=O)NCC2CC2)cc1	1.51
Nc1ncnc2occ(-c3ccc(NC(=O)Nc4cc(C(F)(F)F)cc(C(F)(F)F)c4)cc3)c12	4.79
CC(C)=Cc1cccc2c1/C(=N/Nc1ccc(S(N)(=O)=O)cc1)C(=O)N2	40.2
CC1=C(C(=O)Nc2ccc3[nH]ncc3c2)C(c2ccc3ccccc3c2)CC(=O)N1 (stereo not drawn)	11.5
COc1ccc(-c2ccncc2)cc1C(N)=O	4.51
COc1cc2ncn(-c3cc(OCc4ccccc4Cl)c(C(N)=O)s3)c2cc1OC	3.59
CCn1c(-c2nonc2N)nc2cnc(Oc3cccc(NC(=O)c4ccc(OCCN5CCOCC5)cc4)c3)cc21	3.43
CN(C)c1cc2c(Nc3ccc4nc(Cc5ccccc5)[nH]c4c3)ncnc2cn1	4.85
N#Cc1c(NC(=O)c2cccc3ccccc23)sc2c1CCCC2	5.58
Cc1cccc(-c2n[nH]cc2-c2ccc3ncccc3n2)n1	1.54
NS(=O)(=O)c1cccc(-c2ccc3c(NC(=O)C4CC4)n[nH]c3c2)c1	-0.49
O=C1NC(=O)C(c2cccc(Cl)c2)=C1Nc1ccc(O)c(Cl)c1	11

— ChEMBL document CHEMBL1961873, “Compounds: GSK PKIS; Assays: Nanosyn kinase panel” (2012)
